Test [1] can be described thus: qHTS assay to identify small molecule agonists of the vitamin D receptor (VDR) signaling pathway - cell viability counter screen (AID 743224). For activity change, negative = cytotoxicity: % is set by controls: 0 for no effect and ±100 for the full control effect. Note: nearly all actives have a fitted effect of over 50% in size. Note: potency is the fitted concentration of half-maximal effect. Summed up:
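VDR-bla cells, 4 h after plating, exposed to compounds for 16 h at 37C; viability then read in the same wells as CellTiter-Glo luminescence after 30 min at room temperature, following the bla FRET read.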

Test [2] can be described thus: qHTS assay to identify small molecule antagonists of the vitamin D receptor (VDR) signaling pathway - cell viability counter screen (AID 743225). Note: nearly all actives have a fitted effect of over 50% in size. Note: potency is the fitted concentration of half-maximal effect. Summed up:
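HEK293T VDR-bla; cpd + 1a,25-(OH)2D3 3 nM final, 16 h 37C/5% CO2; B/G FRET substrate 2 h RT; then CellTiter-Glo 30 min RT, luminescence.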
In general terms: Quantitative high-throughput screening tests each substance at several concentrations.

Test [3] in a line: qHTS assay to identify small molecule agonists of the NFkB signaling pathway - cell viability counter screen (AID 1159515; calls by dose curve; note: nearly all actives have a fitted effect of over 55% in size; note: potency is the fitted concentration of half-maximal effect). The essentials:
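NFkB-bla ME-180 cells, 2,000/well, plated overnight at 37 C; compound added for 5 hr at 37 C. Viability read in the same wells as the bla reporter, by CellTiter-Glo luminescence after 30 min at room temperature.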

Test [4] in a line: qHTS assay to identify small molecule agonists of the endoplasmic reticulum stress response signaling pathway (AID 1159516; active = well fitted activation curve with a large enough effect in the signal ratio in the repeat runs, not every such curve was filed as active; the % refers to the signal ratio; note: % is set by controls: 0 for no effect and ±100 for the full control effect). The essentials: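 CellSensor ESRE-bla HeLa cells, 1,500 per well, plated overnight, then exposed to compounds for 5 hr at 37 C. Beta-lactamase reporter read with LiveBLAzer B/G FRET substrate after 2 hr at room temperature, 405 nm excitation, 460 and 530 nm emission.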

Test [5] is described as follows: qHTS assay to identify small molecule antagonists of the retinoid-related orphan receptor gamma (ROR-gamma) signaling pathway - cell viability counter screen (AID 1159520). Note: % is set by controls: 0 for no effect and ±100 for the full control effect; nearly all actives have a fitted effect of over 50% in size. The essentials:
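Tet-on ROR gamma CHO cells (1,000/well) were plated 4 hr, given compounds in DMSO for 2 hr at 37 C, then induced with 1 uM final doxycycline for 16 hr. Viability was read as ATP by CellTiter-Glo luminescence after 30 min.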

Test [6] has as its target Nuclear receptor ROR-gamma (Homo sapiens) (UniProt P51449). Kind of test: qHTS assay to identify small molecule antagonists of the retinoid-related orphan receptor gamma (ROR-gamma) signaling pathway (AID 1159521; note: nearly all actives have a fitted effect of over 50% in size; note: potency is the fitted concentration of half-maximal effect). The essentials: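 Cells were plated, rested 4 h at 37 C, exposed to compounds for 2 h, then given 1 uM final doxycycline hyclate to induce RORγ expression. After 16 h, ONE-Glo luminescence from the ROR response element reporter was measured.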

Test [7] can be described thus: qHTS assay to identify small molecule antagonists of the retinoid acid receptor (RAR) signaling pathway - cell viability counter screen (AID 1159551). Note: % is set by controls: 0 for no effect and ±100 for the full control effect; nearly all actives have a fitted effect of over 35% in size. The essentials: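 C3RL4 RARE-luciferase cells, 1,000/well, incubated overnight, then dosed with compound plus 1 uM retinol (final). After 6 hr at 37 C, viability read by CellTiter-Glo ATP luminescence following 30 min at room temperature.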

Test [8] in a line: qHTS assay to identify small molecule agonists of the retinoic acid receptor (RAR) signaling pathway (AID 1159553). Note: potency is the fitted concentration of half-maximal effect. Conditions: C3RL4 RARE luciferase reporter, agonist, 6 h; activation: at 73.3 µM (top of the series) unless noted. Summed up: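 C3RL4 RARE-luciferase cells were seeded at 1,000/well and grown overnight at 37 C, then exposed to compounds for 6 hr at 37 C, 5% CO2. Luciferase reagent was added and luminescence was read after 30 min at room temperature.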

Test [9] in a line: qHTS assay to identify small molecule agonists of the AP-1 signaling pathway - cell viability counter screen (AID 1159525; calls by dose curve; note: nearly all actives have a fitted effect of over 55% in size; note: potency is the fitted concentration of half-maximal effect). The essentials: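 ME-180 AP-1-bla, 2500 cells/well, Opti-MEM + 0.5% dialyzed FBS; overnight 37 °C; cpd 15-pt titration, 5 h 37 °C; CellTiter-Glo 30 min RT; luminescence read; normalised to TOAB and DMSO controls.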
A short description of test [10]: qHTS assay to identify small molecule agonists of the AP-1 signaling pathway (AID 1159526; calls by dose curve; note: % is set by controls: 0 for no effect and ±100 for the full control effect).
Test [11] is described as follows: qHTS assay to identify small molecule agonists of the RXR signaling pathway - cell viability counter screen (AID 1159529). Note: nearly all actives have a fitted effect of over 50% in size. Note: potency is the fitted concentration of half-maximal effect. Summed up: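 Steps: seed RXR-alpha-UAS-bla HEK 293T cells in assay medium containing 2% charcoal-stripped FBS; incubate 5 hr; add compounds in DMSO; incubate 16 hr at 37 C; after the bla read, add CellTiter-Glo and read luminescence at 30 min.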

The nature of test [12]: qHTS assay to identify small molecule antagonists of the retinoic acid receptor (RAR) signaling pathway (AID 1159552; note: nearly all actives have a fitted effect of over 50% in size; note: potency is the fitted concentration of half-maximal effect). The essentials:
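Retinol at 1 uM final stimulated RARE-luciferase expression in C3RL4 cells exposed to test compounds for 6 hr at 37 C. Reduced luminescence, read 30 min after detection reagent, indicated pathway antagonism.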

The nature of test [13]: qHTS assay to identify small molecule agonists of the estrogen related receptor (ERR) signaling pathway (AID 1224820). Note: % is set by controls: 0 for no effect and ±100 for the full control effect. The essentials: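 Cells: ERR line from NTP, 2,000/well. Pre-incubation 6 h, 37 C/5% CO2. Compound (DMSO) pin transfer, 18 h 37 C. One-Glo, 30 min RT, luminescence.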
The test system of test [14] is estrogen-related receptor alpha (ERRalpha) with PGC-1alpha coactivator, human. Description: qHTS assay to identify small molecule antagonists of the estrogen related receptor signaling pathway with the pleiotropic PPARgamma coactivator (PGC) (AID 1224821; calls by dose curve). The essentials: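 Luminescent read-out (One-Glo, 30 min at room temperature) following 18 h treatment of PGC/ERR cells at 37 C with compounds delivered in DMSO. Cells had settled 6 h at 37 C/5% CO2 before dosing.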

The target of test [15] is Retinoic acid receptor RXR-alpha (Homo sapiens) (UniProt P19793). Description: qHTS assay to identify small molecule agonists of the RXR signaling pathway (AID 1159527; calls by dose curve; note: % is set by controls: 0 for no effect and ±100 for the full control effect; nearly all actives have a fitted effect of over 35% in size). The essentials: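 Cells plated at 2,000/well, rested 5 hr at 37 C, pin-dosed with DMSO compound solutions, incubated 16 hr, then loaded with B/G FRET substrate for 2 hr at RT before dual-emission fluorescence reading.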

Inconclusive results are not listed. A structure can be active in one record and inactive in another. Activity calls are given as the source filed them. Unless noted, calls come from the whole dose curve; as a rule, active = well fitted curve in the direction sought with a large enough effect in the repeat runs; inconclusive = weak or mixed curves; inactive = no such curve, though single readings can be large; an effect the other way counts as inactive or inconclusive.

Sequence of Retinoic acid receptor RXR-alpha (Homo sapiens) (P19793 whole entry, looked up): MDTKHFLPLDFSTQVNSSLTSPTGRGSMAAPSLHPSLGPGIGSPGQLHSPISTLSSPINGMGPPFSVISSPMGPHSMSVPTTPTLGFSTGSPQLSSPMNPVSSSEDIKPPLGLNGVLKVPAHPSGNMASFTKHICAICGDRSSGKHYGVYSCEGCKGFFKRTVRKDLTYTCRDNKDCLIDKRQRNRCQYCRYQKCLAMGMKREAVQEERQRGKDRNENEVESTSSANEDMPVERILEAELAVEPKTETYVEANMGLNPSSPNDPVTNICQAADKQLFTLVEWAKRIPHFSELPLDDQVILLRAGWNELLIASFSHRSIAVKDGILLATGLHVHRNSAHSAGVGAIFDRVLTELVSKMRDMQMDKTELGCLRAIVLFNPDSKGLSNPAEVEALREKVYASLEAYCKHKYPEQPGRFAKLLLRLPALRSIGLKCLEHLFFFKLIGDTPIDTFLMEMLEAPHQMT

For `C#C[C@]1(OC(C)=O)CC[C@H]2[C@@H]3CCC4=C[C@@H](OC(C)=O)CC[C@@H]4[C@H]3CC[C@@]21C`, the Potency result in test [1], in test [2], in test [3], in [4], in test [5] and in [7] was “inactive” throughout. Besides, the Potency entry in test [8] was “inactive”. Moreover, the Potency in test [6] is 33.5 µM (active).

With `C=CC(=O)OCCOC(=O)C=C`, the Potency entry in test [1], in [2], in [3], in test [4], in test [5] and in test [9] was “inactive” in each case. Also, the Potency result in [10], in [11], in test [7], in [12] and in [8] was “inactive” in each case.

Take `CCOC(=O)c1ccc(C2CCC(NC[C@H](O)COc3ccc(O)c(NS(C)(=O)=O)c3)CC2)cc1` (stereo not given in full): the Potency in [1] is 40.3 µM (active); in [2] it was 35.9 µM (active); in [11], 10.1 µM (active). For the same compound, the Potency result in test [3], in test [4], in test [5], in [7] and in [8] was “inactive” throughout.

Regarding `CCN(CC)C(=O)c1cc(S(=O)(=O)Cc2ccccc2)c(N2CCC(c3ccccc3)CC2)cc1N(CC)CCN(C)C`, the Potency in test [2] is 17.2 µM (active); in [3], 21.6 µM (active); in test [6] it was 21.4 µM (active); in test [9] it was 17.2 µM (active); in test [11], 15.3 µM (active); in test [12] it was 21.4 µM (active). Also, the Potency result in [4] and in test [8] was “inactive” each time.

For the compound `CC(C)CCCCCOC(=O)CCS`, the Potency entry in test [1], in test [2], in [3], in [4], in [5] and in test [10] was “inactive” each time. For the same compound, the Potency result in test [11], in test [7], in test [12] and in test [8] was “inactive” in each case.

`OCCN1CCN(CCCN2c3ccccc3Sc3ccc(C(F)(F)F)cc32)CC1`: the Potency in test [2] and in [11] was 23.9 µM (active) each time. Further, the Potency result in test [3], in test [4], in [5], in test [9], in [7] and in test [14] was “inactive” throughout. In test [13], the outcome was inactive.

As for `C#C[C@]1(OC(C)=O)CC[C@H]2[C@@H]3CCC4=C/C(=N/O)CC[C@@H]4[C@H]3CC[C@@]21CC`, the Potency result in [1], in test [2], in test [3], in [4], in [5] and in [7] was “inactive” each time. For the same compound, the Potency entry in test [8] is “inactive”.

As to `Oc1c(I)cc(Cl)c2cccnc12`, the Potency in [1] was 5.49 µM (active); in test [6] it was 54.4 µM (active); in test [11], 1.09 µM (active); in [8], 76.8 µM (active) and inactive. Besides, the Potency result in [3], in [4], in test [7] and in test [12] was “inactive” throughout.

For the compound `CCCCCC/C=C\CCCCCCCC(=O)O`, the Potency entry in test [1], in [3], in [4], in test [5], in test [6] and in test [11] was “inactive” throughout. The Potency entry in [7], in test [12] and in [8] was “inactive” in each case.

For the compound `O=C(O)O`, the activity, negative = cytotoxic in test [3] is -3.19% [at 6.95 µM] (inactive). In [4], the activation was -2.74% [at 6.95 µM] (inactive). Besides, the activity, negative = cytotoxicity in [5] is 0.616% [at 8.39 µM] (inactive). Besides, in test [6], the Potency was 2.96 µM (active). The viability change, negative = cytotoxic in test [9] is -29.9% [at 6.97 µM] (inactive). Besides, in [7], the activity change, negative = cytotoxicity is 2.76% [at 8.39 µM] (inactive). Also, the activity, negative = inhibition in test [12] was -54.8% [at 8.39 µM] (inactive).

Take `C[C@H]1NCc2cc(-c3ccc4c(=O)c(C(=O)O)cn(C5CC5)c4c3OC(F)F)ccc21`: the Potency entry in test [1], in [2], in [3], in test [4] and in test [8] was “inactive” each time. Also, in test [5], the activity, negative = cytotoxicity is -17.1% [at 19 µM] (inactive). The viability change, negative = cytotoxic in [9] is 1.98% [at 15.8 µM] (inactive). For the same compound, the activation in test [10] is -2.94% [at 15.8 µM] (inactive); in test [15] it was -4.06% [at 15.8 µM] (inactive). For the same compound, in test [7], the activity change, negative = cytotoxicity is 0.739% [at 19 µM] (inactive).

These data come from PubChem BioAssay (Tox21).
